# GDH-TPI inh = GDH-TPI coupled enzyme inhibition counter-screen. GDH-TPI coupled enzyme counterscreen, NADH absorbance. inhibition, % at 4.8 µM. actives 1.2% (n = 360,000); in the data active = inhibition above about 30%;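 note: 0% = DMSO wells and 100% = wells lacking the enzyme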
# FadD28 binding = blocks FadD28 binding to the bisubstrate probe. fluorescence polarization. actives 0.22% (n = 360,000). inhibition, % at 12.5 µM; in the data active = inhibition above about 8.5%, passing the limit was not always enough; inconclusive = no clear call, values can overlap the other calls
# FBA Mtb inh = inhibitors of M. tuberculosis fructose-bisphosphate aldolase. P9WQA3. purified M. tuberculosis FBA, fluorescence read-out. AID 588726. inhibition, % at 1 µM. actives 2.3% (n = 360,000); in the data active = inhibition above about 27%;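 note: 0% = vehicle and 100% = reference inhibitor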
# BioA inh = BioA (M. tuberculosis) enzyme inhibition | purified M. tuberculosis BioA enzyme, plate reader | inhibition, % at 9.99 µM | actives 0.096% (n = 360,000); in the data active = inhibition above about 40%; inconclusive = no clear call, values can overlap the other calls
# Rv3671c inh = inhibitors of M. tuberculosis serine protease Rv3671c; inhibition, % at 5.96 µM; AID 2606; actives 0.048% (n = 320,000); in the data active = inhibition above about 38%;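 note: extracellular domain of Rv3671c used as enzyme; 0% = enzyme with DMSO and 100% = no enzyme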
# Target sequence (P9WHR9 whole entry, looked up, the tested form may be a part): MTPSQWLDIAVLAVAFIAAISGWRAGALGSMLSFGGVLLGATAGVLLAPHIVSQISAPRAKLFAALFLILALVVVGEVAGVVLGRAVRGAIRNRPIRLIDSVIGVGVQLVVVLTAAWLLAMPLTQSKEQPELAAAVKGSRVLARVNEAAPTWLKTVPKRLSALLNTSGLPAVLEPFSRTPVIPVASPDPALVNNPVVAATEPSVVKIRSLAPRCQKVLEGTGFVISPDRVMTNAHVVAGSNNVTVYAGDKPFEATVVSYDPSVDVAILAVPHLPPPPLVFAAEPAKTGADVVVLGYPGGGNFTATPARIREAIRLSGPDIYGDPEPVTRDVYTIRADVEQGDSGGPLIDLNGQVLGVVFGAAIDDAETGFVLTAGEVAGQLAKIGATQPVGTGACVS
# Starred values were filed as active, the others as inactive; u = inconclusive; x = no result given; + = active, no number. Only some compounds are listed: those with a hit (about 3% of all), similar ones and a draw of the others.
SMILES,GDH-TPI inh,FadD28 binding,FBA Mtb inh,BioA inh,Rv3671c inh
C[C@@H]1CN([C@@H](C)CO)S(=O)(=O)c2ccc(C3=CCCC3)cc2O[C@H]1CN(C)Cc1cccnc1,x,x,x,6,x
COCCCNC(=O)c1cccn2c(=O)c3cc4ccccc4cc3nc12,5,-2,-3,-3,-15
NC(=O)N/N=C/c1ccc(-c2cccc(C(F)(F)F)c2)o1,6,-4,-4,x,5
CCCn1nc(C(=O)Oc2ccc3c(C)cc(=O)oc3c2)c2ccccc2c1=O,6,-2,+,-1,0
C[C@H](CO)N1C[C@H](C)[C@H](CN(C)C(=O)Nc2ccc(C(F)(F)F)cc2)Oc2ccc(NC(=O)C3CCCCC3)cc2C1=O,x,x,x,-2,x
Cc1nnc(SCC(=O)NC(C)(C)C)n1NCc1ccc(Cl)cc1,-4,-4,-4,x,-2
O=c1cc(CSc2ccc(Cl)cc2)[nH]c2[nH]n(-c3ccccc3)c(=O)c12,24,u,4,0,10
O=c1[nH]c(/C=C\c2cccc(F)c2)nc(O)c1[N+](=O)[O-],31*,-5,-2,0,10
COCCN(CCOC)C(=O)c1cc2c(=O)n3ccccc3nc2s1,32*,1,+,x,1
O=c1/c(=C/c2ccccn2)sc2n1CN(c1ccccc1)CN=2,24,-4,-1,0,0
O=C(CCCN1C(=O)S/C(=C/C=C/c2ccccc2)C1=O)Nc1ccc(C(=O)O)cc1,21,-17,4,2,-31
CC(C)(C)C(=O)CSc1nc(N)cc(=O)[nH]1,35*,-4,2,-1,2
O=C1/C(=C/c2ccccc2)N=C(N2CCOCC2)N1c1cccc(Cl)c1,32*,-1,11,12,-9
CCN1C(=O)C(O)(CC(=O)/C=C/C=C/c2ccccc2)c2ccccc21 (stereo unspecified),41*,0,-1,x,-10
C[C@@H]1CCCCO[C@@H](CN(C)S(=O)(=O)c2cn(C)cn2)[C@@H](C)CN([C@H](C)CO)C(=O)c2cc(NS(=O)(=O)c3cccs3)ccc2O1,x,x,x,3,x
CCN(CC)CCNc1ncnc2c1sc1nc(N3CCOCC3)c3c(c12)CC(C)(C)SC3,34*,-4,7,0,0
Cc1cc(=O)c2ccccc2s1,32*,-2,-3,0,-8
COc1ccc(-c2oc3ccc(-c4cc(OC)c(OC)c(OC)c4)cc3c2-c2ccc(OC)cc2)cc1,x,x,x,x,-1
N=c1c(C(=O)NCC2CCCO2)cc2c(=O)n3ccccc3nc2n1Cc1ccccc1 (stereo unspecified),18,-2,+,5,6
CC(C)NC(=O)NCC[C@@H]1CC[C@@H](NC(=O)CCN2CCCCC2)[C@H](CO)O1,x,x,x,-2,x
C[C@@H]1CN([C@H](C)CO)C(=O)c2cc(-c3cncnc3)cnc2O[C@@H]1CN(C)C(=O)Cc1cccnc1,x,x,x,0,x
COc1ccc(-c2ccc3c(c2)[C@H]2[C@H](CCN2S(=O)(=O)c2ccccc2F)[C@@H](CO)N3)cc1,x,x,x,-2,x
C[C@@H]1CN([C@@H](C)CO)C(=O)c2cccc(NS(=O)(=O)c3ccccc3)c2O[C@@H]1CN(C)Cc1ccc(C(=O)O)cc1,x,x,x,-2,x
O=C(O)c1cc2c(s1)-c1ccccc1CC2,52*,1,191*,-1,-1
O=C(CSc1nnnn1-c1ccccc1)c1ccc(O)cc1O,42*,-2,-8,0,-14
SMILES,GDH-TPI inh,FadD28 binding,FBA Mtb inh,BioA inh,Rv3671c inh
C[C@H]1CN([C@@H](C)CO)C(=O)c2cc(NC(=O)CCCN(C)C)ccc2O[C@H]1CN(C)Cc1ccccc1,x,x,x,-2,x
C[C@H]1CCCCO[C@H](CN(C)CC2CCCCC2)[C@@H](C)CN([C@@H](C)CO)C(=O)c2cc(NC(=O)Nc3cccc4ccccc34)ccc2O1,x,x,x,-6,x
COc1cccc(C#Cc2cnc3c(c2)C(=O)N([C@@H](C)CO)C[C@@H](C)[C@@H](CN(C)C(C)=O)O3)c1,x,x,x,0,x
O=C(NN=Cc1ccc(N(CCCl)CCCl)cc1)c1cccnc1,38*,u,-1,8,x
O=C(CSc1nc(-c2cccs2)cc(C(F)(F)F)n1)NCCCN1CCOCC1,10,0,0,x,5
NC(=S)c1cc2ccc(O)cc2oc1=O,16,3,+,x,x
BrC(=C\c1ccccc1)/C=N/Nc1ccc2nncn2n1,32*,-1,-1,1,5
C[C@H]1CN([C@@H](C)CO)S(=O)(=O)c2ccc(-c3ccc(C(=O)N(C)C)cc3)cc2O[C@@H]1CN(C)C(=O)Nc1ccccc1F,x,x,x,3,x
CC(=O)c1cccc(NC(=O)NC2CCCCCCC2)c1,7,15*,2,-1,0
COc1ccc(-c2nc(C#N)c(NCc3ccc(C)cc3)o2)cc1OC,3,1,144*,0,3
CCOC(=O)C(=CNc1ccccc1N1CCOCC1)C(=O)OCC,50*,1,-1,0,2
O=C(/C=C/c1ccco1)NC(=S)Nc1cccc(-c2nc3ccccc3s2)c1,38*,-6,0,-1,-48
CC(C)N1CCc2c(sc(NC(=O)c3cc4cc([N+](=O)[O-])ccc4s3)c2C(N)=O)C1,-2,14*,-2,0,x
C[C@H]1CN([C@@H](C)CO)S(=O)(=O)c2ccc(-c3cncnc3)cc2O[C@@H]1CN(C)C(=O)c1cccc(F)c1,x,x,x,4,x
CC(C)CNC(=O)c1c(N)n(Cc2ccco2)c2nc3ccccc3nc12,12,-5,55*,-2,-34
CC(=O)c1ccc(NC(=S)NC(=O)/C=C/c2ccco2)cc1,51*,0,-2,0,-8
CN(C)C(=O)C[C@H]1CC[C@H](NC(=O)C2CCOCC2)[C@H](CO)O1,x,x,x,-1,x
CN(C)N=Nc1nc2c(c(=O)n(C)c(=O)n2C)n1C,34*,-3,0,0,6
CN1C(c2ccc(F)cc2)=CS/C1=C(\C#N)c1nnc2n1-c1ccccc1SC2,34*,0,0,-1,-6
COc1ccc(S(=O)(=O)Nc2ccc3c(c2)CC(=O)N([C@H](C)CO)C[C@H](C)[C@@H](CN(C)S(=O)(=O)c2cn(C)cn2)O3)cc1,x,x,x,1,x
C=CCNC(=S)N/N=C/c1cn(C)c2ccccc12,32*,-3,1,1,0
O=C(Nc1ccc(Cl)cc1)N1C[C@H]2[C@@H](c3ccccc31)[C@H](CO)N2C(=O)c1cccnc1,x,x,x,-1,x
COc1ccc(CNC(=O)c2c(C)cc(=O)oc2C)cc1,9,-3,0,x,13
O=C(C[C@H]1CC[C@H]2[C@@H](COC[C@@H](O)CN2C(=O)Nc2ccc(Cl)cc2)O1)NCc1ccncn1,x,x,x,-2,x
CN(C)c1ccc(/C=N/NC(=S)NCc2ccccc2)cc1,32*,1,24,2,-1
CCCC1S/C(=N/N=C/c2ccco2)NC1=O (stereo unspecified),28,0,-1,x,-9
